Experimental findings from PubChem BioAssay AID624354 (Sanford-Burnham Center for Chemical Genomics, 2012) are described below.

Values joined by “and” are separate entries in the source; they are usually repeats but may differ in a detail not shown here. Identical values can stand only once. Out of some 360,000 compounds screened, about 3,800 (1.1%) were called active.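 The calls were made as follows: active = compounds causing at least 50% loss of cell viability in the single-dose screen, relative to plate controls; inactive = the rest.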 The full list was thinned out, with actives kept by preference.

The nature of this assay: viability loss with TRAIL in NB7+C8 cells, primary screen, TRAIL sensitizer project, cell-based, ATPlite luminescence (AID 624354). The following applies: at 10 µM, active compounds read high. For orientation: ATP-based viability assays read luminescence as a measure of living cells.
Consider `CCOc1ccc(-c2cc(C)[n+](CCN(CC)CC)c(-c3ccc(OCC)cc3)c2)cc1`, for which the inhibition (viability loss, TRAIL sensitization) is 64.8% (active).

As to `C/C(=N/O)c1ccc2ccc3ccccc3c2c1`, the inhibition (viability loss, TRAIL sensitization) is 0.44% (inactive).

Regarding `CN1CCc2cc3c(cc2[C@H]1[C@@H]1OC(=O)c2c1ccc1c2OCO1)OCO3`, the inhibition (viability loss, TRAIL sensitization) is -20.1% (inactive).

Consider `C[C@]12CC[C@H](O)C[C@H]1CC[C@@H]1C2CC[C@]2(C)[C@@H](C3=CC(=O)OC3)[C@@H](O)C[C@]12O` (stereo not given in full), for which the inhibition (viability loss, TRAIL sensitization) was 48.7% (inactive).

In the case of `CCOC(=O)[C@]12Cc3cc(OC)ccc3[C@H]1N(C(C)C)C(=O)c1ccccc12`, the inhibition (viability loss, TRAIL sensitization) was 39.4% (inactive).

Take `CCC(=O)c1ccc(OCC(=O)N2CCN(CC(=O)Nc3ccc(C)cc3)CC2)cc1`: the inhibition (viability loss, TRAIL sensitization) is 1.16% (inactive).

Consider `COc1ccccc1N1CCN(C(CNC(=O)Oc2ccccc2)c2cccnc2)CC1` (stereo not given), for which the inhibition (viability loss, TRAIL sensitization) was -5.13% (inactive).

For `COC1C(O)C(C)OC(OC2CCC3(C=O)C(CCC4C3CCC3(C)C(C5=CC(=O)OC5)CCC43O)C2)C1O` (stereo not given), the inhibition (viability loss, TRAIL sensitization) is 74.4% (active).

For the compound `CCCCCCCCCCCCn1ccc(=N)cc1`, the inhibition (viability loss, TRAIL sensitization) is 62.5% (active).

In the case of `O=Cc1cn(Cc2ccc(F)cc2Cl)c2ccccc12`, the inhibition (viability loss, TRAIL sensitization) is 17.7% (inactive).

With `C=Cn1ccnc1P(=S)(c1cc(N(CC)CC)ns1)c1nccn1C=C`, the inhibition (viability loss, TRAIL sensitization) is -19.8% (inactive).

Take `Cc1ncoc1C(=O)NCC1=C(c2cccc3ccccc23)C[C@@H]2CC[C@H]1N2Cc1ccco1`: the inhibition (viability loss, TRAIL sensitization) was 14.8% (inactive).

For `CCC/C(=N\O)c1c[nH]c2ccccc12`, the inhibition (viability loss, TRAIL sensitization) is -8.01% (inactive).

For `OC(Cn1c2ccccc2c2ccccc21)C[n+]1ccccc1` (stereo not given), the inhibition (viability loss, TRAIL sensitization) was -9.29% (inactive).

As for `CCC(=O)CC(c1ccc([N+](=O)[O-])cc1)c1c(O)c2ccccc2oc1=O` (stereo not given), the inhibition (viability loss, TRAIL sensitization) was 4.29% (inactive).

`COc1ccc(-n2c(O)c(C(C)=Nc3ccc4c(c3)CCC4)c(=O)[nH]c2=O)cc1`: the inhibition (viability loss, TRAIL sensitization) is 7.82% (inactive).

Take `Nc1ccc(Cc2ccc(N)c(Cl)c2)cc1Cl`: the inhibition (viability loss, TRAIL sensitization) is 2.29% (inactive).

For the compound `COc1cccc(-c2nc3ccc(N4CCN(C)CC4)cc3[nH]2)c1`, the inhibition (viability loss, TRAIL sensitization) was 86.3% (active).

Consider `CC(C)Nc1nc(Cl)nc(NC(C)C)n1`, for which the inhibition (viability loss, TRAIL sensitization) was -4.77% (inactive).

As for `Cc1cc2ccccn2c1C(C[N+](=O)[O-])c1c(F)cccc1Cl` (stereo not given), the inhibition (viability loss, TRAIL sensitization) is -0.261% (inactive).

As to `C=CCN1C(=O)NC(=O)/C(=C/c2ccc(OCC(=O)Nc3ccc(C)cc3)cc2)C1=O`, the inhibition (viability loss, TRAIL sensitization) is 6.1% (inactive).

As to `COc1ccccc1CN1CCN(C(=O)Cc2ccccc2)CC1`, the inhibition (viability loss, TRAIL sensitization) was -10.1% (inactive).

As to `CC1CNCCN1c1ccc(Cl)cc1` (stereo not given), the inhibition (viability loss, TRAIL sensitization) was -10.4% (inactive).

`CCC1(CC(C)c2ccccc2)C(=O)NC(=O)NC1=O` (stereo not given): the inhibition (viability loss, TRAIL sensitization) was -15.1% (inactive).

For the compound `CCN1CCN(Cc2cc(OC)c3c(c2)OCO3)CC1`, the inhibition (viability loss, TRAIL sensitization) was 3.55% (inactive).

`CCOC(=O)[C@]12Cc3ccccc3[C@H]1N(C1CCCCC1)C(=O)c1cc(OC)ccc12`: the inhibition (viability loss, TRAIL sensitization) is 79.1% (active).

Consider `Cc1ccc(Cn2c(C)c3cnn(CC(=O)N4CCC5(CC4)OCCO5)c(=O)c3c2C)cc1`, for which the inhibition (viability loss, TRAIL sensitization) is 2.81% (inactive).

Consider `C=C(C)C1(CCCC)C(=O)NC(=S)NC1=O`, for which the inhibition (viability loss, TRAIL sensitization) is 6.23% (inactive).

With `O=c1[nH]c(CN2CC=C(c3ccccc3)CC2)nc2scc(-c3cccs3)c12`, the inhibition (viability loss, TRAIL sensitization) is -10.4% (inactive).

Regarding `CN(C)C(=O)Oc1cc(OC(=O)N(C)C)cc(C(O)CNC(C)(C)C)c1` (stereo not given), the inhibition (viability loss, TRAIL sensitization) is -5.27% (inactive) and 5.89% (inactive).

Turning to `CC(=O)OC1C2(CC3N4C(=O)C5(CO)SSC4(CC31O)C(=O)N5C)OC(C)C(C)(C)C2=O` (stereo not given), the inhibition (viability loss, TRAIL sensitization) was 84.2% (active).

For the compound `CN1C2C=C(N(C(=O)c3ccc(Cl)cc3)c3ccccc3)CC1CC2` (stereo not given), the inhibition (viability loss, TRAIL sensitization) was -8.37% (inactive).

`O=C(O)C1CSC(c2cccnc2)N1` (stereo not given): the inhibition (viability loss, TRAIL sensitization) was -7.34% (inactive).

Regarding `CNC(=O)O/N=C(\N)Cc1csc2ccc(Cl)cc12`, the inhibition (viability loss, TRAIL sensitization) was 70.7% (active).

On to `CNC(=O)O/N=C(\N)Cc1csc2ccccc12`, for which the inhibition (viability loss, TRAIL sensitization) is -3.67% (inactive).
